Reference: PubChem BioAssay AID602295 (Broad Institute, 2012)
Activity calls are given as the source filed them.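 The calls were made as follows: active = every separate test run called active, meaning the signal drops and a potency is fitted within twice the top valid dose; inconclusive = runs disagree, poor fit, or flat partial inhibition; inactive = all runs inactive, flat, opposite direction or too weak.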

What follows are compounds tested against Mitogen-activated protein kinase 3 (Homo sapiens) (UniProt P27361) (assay: ERK1 kinase inhibitors, dose response, selectivity assay for Dyrk1A inhibitor NFAT project, biochemical, ADP-Glo luminescence, cherry pick, set 2 (AID 602295)). Settings: 120 min; series mostly up to 10 µM.
Chain of Mitogen-activated protein kinase 3 (Homo sapiens) (P27361 whole entry, looked up): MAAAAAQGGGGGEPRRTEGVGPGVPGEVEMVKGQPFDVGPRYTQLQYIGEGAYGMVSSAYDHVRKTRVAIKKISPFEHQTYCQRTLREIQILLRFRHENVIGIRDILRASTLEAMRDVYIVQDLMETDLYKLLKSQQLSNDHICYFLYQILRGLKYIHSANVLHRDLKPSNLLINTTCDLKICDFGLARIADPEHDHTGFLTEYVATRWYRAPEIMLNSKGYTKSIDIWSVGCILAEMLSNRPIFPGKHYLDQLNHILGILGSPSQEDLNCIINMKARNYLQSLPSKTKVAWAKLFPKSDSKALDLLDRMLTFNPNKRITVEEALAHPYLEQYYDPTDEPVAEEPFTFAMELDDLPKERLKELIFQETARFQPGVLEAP

outcome, inactive:
COc1cccc(Nc2ncnc3ccccc23)c1
O=C(Nc1nc(-c2ccc3c(c2)OCCO3)cs1)c1ccco1
Clc1ccc(CNc2ccnc(-c3ccc4[nH]ncc4c3)n2)cc1Cl
COc1cccc(Nc2nc(NCCO)c3ccccc3n2)c1
Cc1c(-c2ccnc(NCc3cccnc3)n2)sc(=O)n1C
c1csc(CCNc2ncnc3ccc(-c4ccc5c(c4)OCO5)cc23)c1
Cc1nc(CN(C)c2ncnc3ccc(-c4ccc5c(c4)OCO5)cc23)cs1
CSCC(=O)Nc1nc(-c2ccc3c(c2)OCCO3)cs1
Clc1ccc(CNc2cc(-c3ccc4c(c3)OCO4)ncn2)cc1
c1nc(NCC2CCCO2)c2cc(-c3ccc4c(c3)OCO4)ccc2n1 (stereo not drawn)
O=c1cc(-c2ccccc2Cl)oc2c(NS(=O)(=O)c3ccccc3C(F)(F)F)ccc(O)c12
CC(=O)Nc1ccc(SCc2ncc(-c3ccccc3)o2)cc1
c1nc(NCC2CCCOC2)c2cc(-c3ccc4c(c3)OCO4)ccc2n1 (stereo not drawn)
Cc1occc1CNc1ncnc2ccc(-c3ccc4c(c3)OCO4)cc12
Cc1nc(NC(=O)c2ccccc2)sc1-c1csc(N)n1
c1cncc(CNc2nccc(-c3ccc4[nH]ncc4c3)n2)c1
Clc1ccc(CNc2nccc(-c3ccc4cn[nH]c4c3)n2)cc1Cl
COc1cccc(NC(=O)c2sc(NC(=O)c3ccncc3)nc2C)c1
c1cncc(CNc2cc(-c3ccc4c(c3)OCO4)ncn2)c1
CC(=O)Nc1cccc(NC(=O)c2cc3ccccc3o2)c1
CC(Nc1nc(-c2cccnc2)nc2ccccc12)c1ccc(F)cc1 (stereo not drawn)
O=[N+]([O-])c1cc(Nc2nccc(-c3ccc4c(c3)OCO4)n2)cc(C(F)(F)F)c1
Cc1ccc(CN(C)c2ncnc3ccc(-c4ccc5c(c4)OCO5)cc23)o1
CCCC(=O)Nc1nc(-c2ccc3c(c2)OCCO3)cs1
O=C(COc1ccccc1)Nc1cccc(-c2cn3cccnc3n2)c1
COc1cccc(NC(=O)Nc2ccc3c(c2)N(C)C(=O)CS3)c1
Clc1ccc(Nc2nccc(-c3ccc4c(c3)OCO4)n2)cc1
Clc1cc(Cl)cc(CNc2ncncc2-c2ccc3c(c2)OCO3)c1
CC1Cc2ccccc2N1c1ncnc2nc[nH]c12 (stereo not drawn)
CCOC(=O)c1ccc(-c2ccc3ncnc(N(C)Cc4sccc4C)c3c2)o1
CCOC(=O)c1ccc(-c2ccc3ncnc(NCc4ccc(C)o4)c3c2)o1
c1coc(CCNc2ncnc3ccc(-c4ccc5c(c4)OCO5)cc23)c1
Clc1cc(Cl)cc(CNc2cc(-c3ccc4c(c3)OCO4)ncn2)c1
